The source made the active and inactive calls. How the source made its calls: active means hit-call score of the fitted dose curve at least 0.9, where 1 is the maximum; inactive means score below 0.9.
Tests used:
[1] = ATG_CMV_CIS: Attagene CIS-FACTORIAL HepG2 Assay for human CMV (Internal Marker) (AID 2282928); conditions: HepG2 CMV promoter reporter, transcription factor profiling; actives raise or lower the signal;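 further: endpoint acts as a background internal control marker rather than a target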
In short: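 24 h chemical treatment, HepG2 with transient multi-reporter transfection; RNA → oligo(dT) RT → PCR → 6-FAM extension → HpaI digest → CE fluorescence. Bidirectional fit, DMSO negative control.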

[2] = ATG_DR4_LXR_CIS: Attagene CIS-FACTORIAL HepG2 Assay for human Liver X Receptor (LXR), DR4 submotif (AID 2282929); conditions: HepG2 Attagene DR4 cis-reporter, mRNA transcription; actives raise or lower the signal
In short: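 Measures endogenous transcription factor activity via a DR4-driven reporter transcript in human HepG2 cells. Compounds incubated 24 h; mRNA quantified by RT-PCR and capillary electrophoresis, analysed as gain or loss of signal versus DMSO.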

[3] = biological target: Aryl hydrocarbon receptor (Homo sapiens) (UniProt P35869); assay: ATG_Ahr_CIS: Attagene CIS-FACTORIAL HepG2 Assay for human Aryl Hydrocarbon Receptor (Ahr) (AID 2282930); conditions: HepG2 AhR cis-factorial reporter transcription; actives raise or lower the signal
In short: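 HepG2, transient MRTU (cis) transfection, 24 h exposure. RNA → cDNA → PCR → 6-FAM primer extension → HpaI 2 h 37 C → CE. Fit: bidirectional, DMSO baseline.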

[4] = ATG_AP_1_CIS: Attagene CIS-FACTORIAL HepG2 Assay for human Activator Protein 1 (AP-1) (AID 2282931); conditions: HepG2 Attagene cis-factorial AP-1 reporter mRNA; actives raise or lower the signal
In short: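 Bidirectional concentration-response fitting against DMSO controls. Underlying signal: reporter mRNA from cis-promoter constructs in transiently transfected HepG2, measured after 24 h by RT-PCR and capillary electrophoresis.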

[5] = ATG_AP_2_CIS: Attagene CIS-FACTORIAL HepG2 Assay for human Activator Protein 2 (AP-2) (AID 2282932); conditions: HepG2 AP-2 cis-reporter, Attagene transcription factor profiling; actives raise or lower the signal
In short: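 Transiently transfected HepG2 cells are exposed to chemical for 24 h. Reporter transcripts are then measured as fluorescence following RT-PCR and capillary separation, and gain- or loss-of-signal is fitted relative to DMSO.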

[6] = ATG_BRE_CIS: Attagene CIS-FACTORIAL HepG2 Assay for human Bone Morphogenetic Protein (BMP) Response Element (BRE) (AID 2282933); conditions: HepG2 BMP response element reporter, Attagene transcription factor profiling; actives raise or lower the signal
In short: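 Transient MRTU transfection of human HepG2 liver cells; 24 h compound treatment; total RNA isolated, reverse-transcribed, PCR-amplified, 6-FAM labelled, HpaI-cut, capillary electrophoresis. DMSO = negative control/baseline, bidirectional fit.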

[7] = biological target: Retinoic acid receptor alpha (Homo sapiens) (UniProt P10276); assay: ATG_DR5_RAR_CIS: Attagene CIS-FACTORIAL HepG2 Assay for human Retinoic Acid Receptor Alpha (RARE), DR5 submotif (AID 2282934); conditions: HepG2 Attagene cis-factorial RARE DR5 reporter, mRNA; actives raise or lower the signal;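 on AC50: reporter responds to endogenous RAR alpha beta and gamma in HepG2 not RARA alone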
In short: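 HepG2, transient cis-reporter transfection, 24 h exposure. mRNA readout: RT-PCR, FAM label, HpaI cut, capillary electrophoresis. DMSO baseline, gain/loss fitting.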

[8] = biological target: Transcription factor E2F1 (Homo sapiens) (UniProt Q01094); assay: ATG_E2F_CIS: Attagene CIS-FACTORIAL HepG2 Assay for human E2F Transcription Factor 1 (AID 2282935); conditions: HepG2 Attagene cis-reporter, E2F reporter RNA transcripts; actives raise or lower the signal
In short: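 Fluorescent RT-PCR products, digested with HpaI for 2 h at 37 C, are separated by capillary electrophoresis. Source RNA comes from transfected HepG2 cultures treated for 24 h.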

[9] = ATG_E_Box_CIS: Attagene CIS-FACTORIAL HepG2 Assay for human Enhancer Box (E-box) (AID 2282936); conditions: HepG2 E-box cis-reporter transcription, actives raise or lower the signal
In short: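 Fluorescent reporter fragments separated by capillary electrophoresis gave the signal; mRNA came from HepG2 cells transfected with cis-element reporters and treated 24 h. Curves fitted bidirectionally relative to DMSO controls.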

[10] = ATG_M_61_CIS: Attagene CIS-FACTORIAL HepG2 Assay for M61 Transcription Factor (Internal Marker) (AID 2282937); conditions: HepG2 Attagene CIS-FACTORIAL M61 internal marker reporter; actives raise or lower the signal
In short: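 Fluorescence from labelled cDNA fragments, separated by capillary electrophoresis, quantifies reporter induction. HepG2 cells bearing transiently transfected cis-promoter MRTUs were incubated with test chemical for 24 h; DMSO defined baseline for gain/loss fitting.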

[11] = ATG_EGR_CIS: Attagene CIS-FACTORIAL HepG2 Assay for human Early Growth Response 1 (EGR1) (AID 2282938); conditions: HepG2 Attagene CIS-FACTORIAL EGR reporter mRNA; actives raise or lower the signal
In short: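 Cell-based multiplex transcription assay: HepG2 carrying transfected cis-element reporter units, 24 h chemical treatment. Fluorescence from capillary electrophoresis of RT-PCR products gives mRNA levels; fitting is bidirectional relative to DMSO.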

[12] = ATG_M_19_CIS: Attagene CIS-FACTORIAL HepG2 Assay for M19 Transcription Factor (Internal Marker) (AID 2282939); conditions: HepG2 Attagene CIS-FACTORIAL M19 internal marker reporter; actives raise or lower the signal
In short: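 Transfect HepG2 with MRTU reporter library → dose chemical, 24 h → isolate total RNA, reverse-transcribe with oligo(dT) → PCR, 6-FAM label, HpaI cut (2 h, 37 C) → capillary electrophoresis. Bidirectional fit vs DMSO.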

[13] = ATG_Ets_CIS: Attagene CIS-FACTORIAL HepG2 Assay for human Erythroblast Transformation Specific (ETS) (AID 2282941); conditions: HepG2 ETS cis-reporter transcription, actives raise or lower the signal
In short: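 Cis-regulated reporter mRNA induction in HepG2 (transient transfection), 24 h exposure, RT-PCR plus capillary electrophoresis detection; DMSO serves as negative control and baseline.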

[14] = biological target: Hepatocyte nuclear factor 3-beta (Homo sapiens) (UniProt Q9Y261); assay: ATG_FoxA2_CIS: Attagene CIS-FACTORIAL HepG2 Assay for human Forkhead box A2 (FOXA2) (AID 2282942); conditions: HepG2 cis-reporter transcription factor activity, 24 h; actives raise or lower the signal
In short: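 In transiently transfected human HepG2 cells, promoter-driven reporter mRNA levels after 24 h chemical exposure are determined via RT-PCR with capillary electrophoresis. DMSO serves as baseline for bidirectional fitting.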

[15] = ATG_FoxO_CIS: Attagene CIS-FACTORIAL HepG2 Assay for human Forkhead box O (FoxO) (AID 2282943); conditions: HepG2 Attagene cis-reporter, FoxO element, mRNA; actives raise or lower the signal
In short: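 Human hepatoma HepG2 cells carry transiently introduced reporter transcription units controlled by cis promoter elements. Chemical treatment lasted 24 h, and mRNA signal was compared with DMSO.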

[16] = ATG_GATA_CIS: Attagene CIS-FACTORIAL HepG2 Assay for human GATA Binding Protein (AID 2282944); conditions: HepG2 GATA cis-element reporter, Attagene multiplex mRNA; actives raise or lower the signal
In short: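 Transient MRTU transfection, HepG2, 24 h compound exposure. Total RNA → oligo(dT) RT → PCR → 6-FAM primer extension → HpaI cut → CE. Bidirectional fit vs DMSO.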

[17] = ATG_GLI_CIS: Attagene CIS-FACTORIAL HepG2 Assay for human Zinc Finger Protein GLI1 (AID 2282945); conditions: HepG2, Attagene cis-factorial reporter mRNA, GLI element; actives raise or lower the signal
In short: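 Bidirectional curve fits relative to DMSO, using reporter mRNA levels from RT-PCR plus capillary electrophoresis. Cells were HepG2 transiently carrying cis-regulated reporter constructs, harvested 24 h after dosing.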

[18] = ATG_ERE_CIS: Attagene CIS-FACTORIAL HepG2 Assay for Estrogen Response Element (ERE) (AID 2282940); conditions: HepG2 ERE cis-reporter, Attagene RNA transcript; actives raise or lower the signal
In short: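 Transient MRTU transfection of human HepG2; cis-element promoters; 24 h dosing; total RNA → RT (oligo dT) → PCR → 6-FAM primer extension → HpaI digest → CE fluorescence. Bidirectional fit, DMSO baseline.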

[19] = biological target: Bile acid receptor (Homo sapiens) (UniProt Q96RI1); assay: ATG_IR1_CIS: Attagene CIS-FACTORIAL HepG2 Assay for human Nuclear Receptor Subfamily 1 Group H Member 4 (NR1H4), IR1 submotif (AID 2282946); conditions: IR1 reporter transcription, actives raise or lower the signal
In short: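 HepG2 cells transiently transfected with multiplexed cis-element reporter units read endogenous transcription factor activity. After 24 h compound exposure, reporter mRNA was quantified by RT-PCR, fluorescent labelling, HpaI digestion and capillary electrophoresis; bidirectional fitting versus DMSO baseline.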

[20] = ATG_GRE_CIS: Attagene CIS-FACTORIAL HepG2 Assay for human Glucocorticoid Response Elements (GRE) (AID 2282947); conditions: HepG2 GRE cis-reporter, Attagene multiplex mRNA; actives raise or lower the signal
In short: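 Multiplexed cis-reporter mRNA induction, HepG2, 24 h post-dose. RT-PCR, FAM-labelled, HpaI-digested amplicons by CE. Bidirectional fit vs DMSO.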

Measured: AC50

Bile acid receptor (Homo sapiens), sequence (Q96RI1 whole entry, looked up): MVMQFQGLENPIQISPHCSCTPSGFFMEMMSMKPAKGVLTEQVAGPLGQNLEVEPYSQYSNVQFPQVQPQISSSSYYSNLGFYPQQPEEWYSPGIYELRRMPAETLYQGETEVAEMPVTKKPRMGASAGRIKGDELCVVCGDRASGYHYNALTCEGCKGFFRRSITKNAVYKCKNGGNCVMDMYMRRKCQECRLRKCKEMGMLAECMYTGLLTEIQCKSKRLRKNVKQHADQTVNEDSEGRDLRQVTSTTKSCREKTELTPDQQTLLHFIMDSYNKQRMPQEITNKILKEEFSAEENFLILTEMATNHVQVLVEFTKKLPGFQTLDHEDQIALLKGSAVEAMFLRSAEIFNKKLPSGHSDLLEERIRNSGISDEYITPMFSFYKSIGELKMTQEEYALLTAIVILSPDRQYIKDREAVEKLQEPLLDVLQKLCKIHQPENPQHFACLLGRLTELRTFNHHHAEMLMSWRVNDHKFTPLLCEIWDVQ
Retinoic acid receptor alpha (Homo sapiens), sequence (P10276 whole entry, looked up): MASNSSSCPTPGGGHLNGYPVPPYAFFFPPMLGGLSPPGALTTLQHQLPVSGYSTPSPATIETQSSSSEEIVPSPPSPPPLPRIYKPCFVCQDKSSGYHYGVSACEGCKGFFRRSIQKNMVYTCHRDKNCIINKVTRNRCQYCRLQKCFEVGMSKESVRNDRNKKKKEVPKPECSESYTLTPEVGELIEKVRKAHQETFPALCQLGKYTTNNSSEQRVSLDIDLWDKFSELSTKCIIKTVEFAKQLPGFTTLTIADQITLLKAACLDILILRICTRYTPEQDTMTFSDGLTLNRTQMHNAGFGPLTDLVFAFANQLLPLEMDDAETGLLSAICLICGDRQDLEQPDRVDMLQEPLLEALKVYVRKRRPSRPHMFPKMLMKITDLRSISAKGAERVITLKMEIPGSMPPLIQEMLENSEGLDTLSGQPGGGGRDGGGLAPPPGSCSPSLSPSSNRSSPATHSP
Transcription factor E2F1 (Homo sapiens), sequence (Q01094 whole entry, looked up): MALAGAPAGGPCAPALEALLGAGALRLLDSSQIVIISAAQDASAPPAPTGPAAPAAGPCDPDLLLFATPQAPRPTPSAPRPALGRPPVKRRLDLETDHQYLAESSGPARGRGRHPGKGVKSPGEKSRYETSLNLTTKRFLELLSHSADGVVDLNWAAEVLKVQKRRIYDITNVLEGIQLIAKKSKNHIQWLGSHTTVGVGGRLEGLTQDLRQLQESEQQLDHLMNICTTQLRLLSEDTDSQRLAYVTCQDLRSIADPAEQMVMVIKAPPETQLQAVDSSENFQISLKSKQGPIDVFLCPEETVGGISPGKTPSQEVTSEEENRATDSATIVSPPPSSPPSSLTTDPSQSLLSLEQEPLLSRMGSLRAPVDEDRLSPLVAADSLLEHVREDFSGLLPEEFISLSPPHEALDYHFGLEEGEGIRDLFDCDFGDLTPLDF
Aryl hydrocarbon receptor (Homo sapiens), sequence (P35869 whole entry, looked up): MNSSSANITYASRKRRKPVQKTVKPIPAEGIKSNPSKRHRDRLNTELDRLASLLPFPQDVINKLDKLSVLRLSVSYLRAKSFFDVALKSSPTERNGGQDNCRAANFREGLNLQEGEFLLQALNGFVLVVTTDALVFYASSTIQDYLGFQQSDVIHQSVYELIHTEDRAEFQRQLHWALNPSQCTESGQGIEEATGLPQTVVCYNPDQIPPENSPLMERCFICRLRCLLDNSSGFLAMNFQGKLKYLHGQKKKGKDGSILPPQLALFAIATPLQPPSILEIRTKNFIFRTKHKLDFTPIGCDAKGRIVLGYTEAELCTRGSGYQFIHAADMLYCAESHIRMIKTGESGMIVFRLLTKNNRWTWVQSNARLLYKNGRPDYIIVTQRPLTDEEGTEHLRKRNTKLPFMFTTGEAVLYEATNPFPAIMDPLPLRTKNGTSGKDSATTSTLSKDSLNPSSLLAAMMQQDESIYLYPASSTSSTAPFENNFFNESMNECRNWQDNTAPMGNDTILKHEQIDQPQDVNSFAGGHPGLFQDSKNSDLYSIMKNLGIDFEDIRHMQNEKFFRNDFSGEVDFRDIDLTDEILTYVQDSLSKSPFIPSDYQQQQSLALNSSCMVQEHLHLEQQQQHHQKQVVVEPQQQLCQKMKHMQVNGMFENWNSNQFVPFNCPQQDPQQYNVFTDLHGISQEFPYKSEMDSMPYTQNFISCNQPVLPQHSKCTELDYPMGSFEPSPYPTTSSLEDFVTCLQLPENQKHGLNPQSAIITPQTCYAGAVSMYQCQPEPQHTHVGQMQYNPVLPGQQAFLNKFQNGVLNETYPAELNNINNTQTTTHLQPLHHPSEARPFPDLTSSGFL
Hepatocyte nuclear factor 3-beta (Homo sapiens), sequence (Q9Y261 whole entry, looked up): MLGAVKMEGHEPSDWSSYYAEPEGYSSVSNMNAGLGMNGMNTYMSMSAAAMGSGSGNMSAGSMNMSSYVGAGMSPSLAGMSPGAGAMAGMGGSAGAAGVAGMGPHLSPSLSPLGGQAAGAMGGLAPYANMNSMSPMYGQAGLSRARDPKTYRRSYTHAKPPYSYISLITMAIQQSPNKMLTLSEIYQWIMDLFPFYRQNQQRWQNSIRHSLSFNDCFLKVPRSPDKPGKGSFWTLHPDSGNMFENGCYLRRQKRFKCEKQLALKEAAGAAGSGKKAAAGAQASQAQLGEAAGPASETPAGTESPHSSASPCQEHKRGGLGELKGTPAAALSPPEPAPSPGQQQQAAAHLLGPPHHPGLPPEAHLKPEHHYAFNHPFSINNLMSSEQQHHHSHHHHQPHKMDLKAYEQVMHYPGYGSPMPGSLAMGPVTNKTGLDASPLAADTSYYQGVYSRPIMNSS

Cc1cc(Cl)ccc1OC(C)C(=O)O (configuration not stated)
active: [3] 28.5 µM
inactive: [1] | [2] | [4] | [5] | [6] | [7] | [8] | [9] | [10] | [11] | [12] | [13] | [14] | [15] | [16] | [17]

C#CCO
inactive: [1] | [2] | [3] | [4] | [5] | [6] | [7] | [8] | [9] | [10] | [11] | [12] | [18] | [13] | [15] | [16] | [17]

CCC[CH2][Sn]([CH2]CCC)([CH2]CCC)[CH2]CCC
inactive: [1] | [3] | [8] | [10] | [12] | [13] | [14] | [15] | [16] | [17] | [20]
active: [2] 3.31 µM | [4] 7.55 µM | [5] 19.1 µM | [6] 5.89 µM | [7] 0.283 µM | [9] 14 µM | [11] 5.14 µM | [19] 0.378 µM

Cl[C@H]1OCCO[C@@H]1Cl
inactive: [1] | [2] | [3] | [4] | [5] | [6] | [7] | [8] | [9] | [10] | [11] | [12] | [13] | [14] | [15] | [16] | [17]

CC(C)[C@H](C(=O)OC(C#N)c1cccc(Oc2ccccc2)c1)c1ccc(OC(F)F)cc1 (some centres not stated)
inactive: [1] | [2] | [3] | [4] | [5] | [6] | [7] | [8] | [9] | [10] | [11] | [12] | [13] | [14] | [15] | [16] | [17] | [19] | [20]

O=C(Nc1ccc(Br)cc1)c1cc(Br)cc(Br)c1O
inactive: [1] | [2] | [4] | [5] | [8] | [9] | [10] | [12] | [18] | [14] | [15] | [16] | [20]
active: [3] 0.63 µM | [6] 13.3 µM | [7] 4.76 µM | [11] 52.9 µM | [13] 4.61 µM | [17] 168 µM

CCCCCCCCBr
inactive: [1] | [2] | [3] | [4] | [5] | [6] | [7] | [8] | [9] | [10] | [11] | [12] | [13] | [14] | [15] | [16] | [17] | [19] | [20]

Reference: PubChem BioAssay (EPA / NIEHS)
